According to PubChem BioAssay AID2289 (National Center for Advancing Translational Sciences (NCATS), 2010):
The campaign covered roughly 340,000 compounds. About 3,300 (0.97%) were called active. Inconclusive results (about 9%) are left out. Calls come from the whole dose curve; as a rule, active = well fitted inhibition curve with a large enough effect; inconclusive = small, poorly fitted or top-dose-only effect, or effect the other way; inactive = flat fitted curve, though single readings scatter. The list shows a part of the results.

experiment: qHTS Assay for Modulators of miRNAs and/or Inhibitors of miR-21; conditions: HeLa miR-21-FLuc reporter, luciferase luminescence, 48 h; actives lower the signal; note: nearly all actives have a fitted effect of over 55% in size
From the text: MLSCN Grant: 1 R21 NS059478-01 Assay Provider: Qihong Huang, The Wistar Institute NCGC Assay Overview: MicroRNAs (miRNAs) are endogenously encoded small (~20-25 nucleotides), nonprotein-coding RNAs that are involved in post-transcriptional repression of target messenger RNAs (mRNAs) (Le and Hannon, 2004). Estimated to be involved in the regulation of 30% of all protein-coding mRNAs (Filipowicz et al., 2008), miRNAs play a significant role in many biological processes including cellular differentiation and tissue development (Ghildiyal and Zamore, 2009).
NCGC Assay Protocol Summary: Reagents: HeLa cells stably expressing firefly luciferase (FLuc) under the control of a CMV promoter (upstream) and a miR-21 binding sequence directly downstream of the gene. These cells endogenously express miR-21. Control compounds used were compound C3 (provided by collaborator), N6-phenyladenosine (MP Biomedicals, 0215379625), and DMSO. Assay Summary: 6uL of HeLa miR-21-FLuc cells in assay buffer (DMEM, Invitrogen #21063-029; 10% FBS, HyClone #SH30071.03) were dispensed at 2000cells/well (3.3 x 10^5 cells/mL) into Greiner solid-white TC-treated 1536-well plates using a Multidrop Combi (Thermo Fisher Scientific). Plates were incubated for one hour at 37 degree Celsius, 95% humidity, 5% CO2. These assay plates were then treated with 23nL of compound or DMSO using a Kalypsys pin tool, which allows for delivery of a 24-point titration of each compound to the assay plate, with a final compound concentration ranging from approximately 40uM to 5pM. Assay plates were then incubated for 48 hours. After incubation, plates were allowed to come to RT for one hour prior to delivery of 3uL of 3X luciferase detection reagent. After a 15 minute incubation to allow for cell lysis, luciferase activity was measured using a ViewLux CCD imager (PerkinElmer), with an average exposure time of 2-12 seconds. Keywords: NIH Roadmap, MLPCN, MLSMR, qHTS, miR-21, microRNA, firefly luciferase, FLuc.
Potency is the fitted concentration of half-maximal effect.

Potency, active:
Cc1ccc(/C(N)=N/OC(=O)COc2ccccc2Cl)cc1 10.4 µM, CC(Cc1cccs1)NC(=O)c1cccc(Cl)c1 (configuration not stated) 6.56 µM, O=C(CCCc1ccccc1)Nc1cccc(C(=O)O)c1 0.464 µM, CCC(=O)Nc1nnc(/C=C/c2ccccc2)s1 13.1 µM, Cc1ccc(-c2cc(NC(=O)c3ccccc3Cl)on2)cc1 2.61 µM, CC(=O)OCC(=O)Nc1ccc(N=Nc2ccccc2)cc1 1.31 µM, Cc1ccc(N=C2NC(=O)/C(=C\c3cccs3)S2)cc1C 10.4 µM, Cc1scc(C(=O)N/N=C/c2ccc(Cl)s2)c1C 1.65 µM, Cc1ccc2oc(-c3ccco3)cc(=O)c2c1 5.85 µM, Cc1nnc(SCc2nc(N)nc(Nc3ccccc3)n2)s1 11.7 µM, Cc1cc(Cl)c2oc(C(=O)N(C)Cc3ccon3)c(C)c2c1 4.65 µM, Cc1nc(NC(=S)NC(=O)c2cccs2)ccc1Br 14.7 µM, COc1ccc2nc(SCc3cccc(C)c3)nc(C)c2c1 7.36 µM, CCCCn1cnc2c(oc3ccccc32)c1=O 13.1 µM, CCc1ccc(NC(=O)c2n[nH]c(=O)c3ccccc23)cc1 1.04 µM, Cc1ccc2cc(CCNC(=O)c3ccco3)c(=O)[nH]c2c1C 0.826 µM, Cc1cc(C(=O)CSc2ccc(F)cc2)cc(C)c1O 9.27 µM, O=C(c1cnsn1)N1CCC(CO)(Cc2cccc(F)c2)CC1 14.7 µM, Cc1ccc(-n2c(C)c(C)c3c(NCCO)ncnc32)cc1 13.1 µM, CC1CCCCN1c1nc(-c2ccc(C(C)(C)C)cc2)nc2ccccc12 (configuration not stated) 0.585 µM, COC(=O)c1ccc(N2OC3(C)C=CC2CC3)cc1 (configuration not stated) 13.1 µM, Cc1ccc(Cl)c(OCC(=O)Nc2cccnc2)c1 3.29 µM, COc1ccc(/C=C/C=C2\NC(=S)NC2=O)cc1 14.7 µM, O=C(O)c1cc(N/N=C/c2ccc(OCc3ccccc3)cc2)ccc1Cl 1.17 µM, O=C1/C(=C\c2cccs2)Sc2ccc3ccccc3c21 0.521 µM, O=[N+]([O-])c1ccccc1COc1ccc(Cl)c2cccnc12 0.293 µM, O=C(NCCCn1ccnc1)c1cc(-c2cccs2)on1 14.7 µM, Clc1ccc(/C=N/Nc2ncnc3nc[nH]c23)cc1 1.65 µM, O=C(O)c1cc(N/N=C/C(Cl)=C/c2ccccc2)ccc1Cl 0.233 µM, CCc1ccc(C(=O)Nc2ccc3nc(C)ccc3c2)cc1 3.29 µM, COC(=O)c1ccc(COn2nnc3ccccc32)cc1 1.31 µM, COc1ccc(OC)c(N/C(C)=C/C(=O)c2ccccc2)c1 7.36 µM, COc1cc(/C=N/O)ccc1OCc1ccccc1Cl 2.93 µM, c1ccc2nc(-c3ccc(-n4ccnc4)cc3)ccc2c1 0.826 µM, O=C(/C=C/Nc1ccc(F)cc1)c1ccc(Br)cc1 0.927 µM, COc1ccc(C2CC(C)(c3ccc(OC)cc3)Nc3ccccc3N2)cc1 (configuration not stated) 7.36 µM, FC(F)(F)c1ccc(NCc2ccccn2)nc1 13.1 µM, c1ccc(-c2nnc(-c3ccccc3)o2)cc1 1.31 µM, CCCC(=O)Nc1ccc(NC(=O)C23CC4CC(CC(C4)C2)C3)cn1 18.5 µM, O=C(COc1ccccc1Cl)N1CCc2ccccc21 2.07 µM, Cc1nc2ccc(NC(=O)COc3ccccc3F)cc2s1 7.36 µM, O=C(O)c1cc(N/N=C/C=C/c2ccccc2[N+](=O)[O-])ccc1Cl 3.29 µM, N/C(=N\OC(=O)c1cccc2ccccc12)c1ccncc1 16.5 µM, CCN(Cc1ccccc1)c1ccc(N=Nc2nn(C)c(C)c2[N+](=O)[O-])cc1 18.5 µM, COc1ccc(-c2cc3ccc(OCC(C)=O)cc3oc2=O)cc1OC 3.69 µM, CCOC(=O)c1c(N)sc(C(=O)OCCOC)c1C 18.5 µM, COC(=O)CSc1nc2cc(OC)ccc2cc1C#N 0.233 µM, Cc1ccc(NC(=O)C2CCCN(c3ncccn3)C2)cc1C (configuration not stated) 14.7 µM, N/C(=N\OC(=O)c1ccco1)c1cccc(Br)c1 3.69 µM, O=C(Nc1ccc(Br)cc1)c1ccc2ncsc2c1 1.47 µM, Cc1ccsc1C(=O)NNC(=O)C1CC=CCC1C(=O)O (configuration not stated) 4.65 µM, Cc1cc(N)ccc1N=Nc1c(C)n(C)n(-c2ccccc2)c1=O 14.7 µM, COc1ccc(/C=C/c2ccncc2)cc1OC 16.5 µM, O=C(Cc1ccccc1[N+](=O)[O-])NCc1ccc(Cl)cc1 14.7 µM, CN1CCN(/N=C/c2ccc(Cl)c(Cl)c2)CC1 7.36 µM, O=c1cccccc1NN=C1CCCCC1 11.7 µM, COc1cc2ccccc2cc1C(=O)Nc1ccccc1C 3.29 µM, Cn1c(=O)n(C)c2cc(NS(=O)(=O)c3ccc(F)cc3)c(NCc3ccccc3)cc21 9.27 µM, CC(C)=CCN1CCN(Cc2cnc(N3CCOCC3)s2)CC1CCO (configuration not stated) 1.65 µM, CCOC(=O)C1CCCN(c2ncnc3c2oc2ccccc23)C1 (configuration not stated) 16.5 µM, Nc1ccc2nc3c(=O)n(C4CCCCC4)c(=O)[nH]c3nc2c1 14.7 µM, O=C(COC(=O)c1cccs1)c1ccc2c(c1)OCCO2 3.69 µM, O=C(/C=C\c1ccc(-c2cccc([N+](=O)[O-])c2)o1)N1CCOCC1 9.27 µM, COCCNC(=O)c1ccc2c(Cl)c3c(nc2c1)CCC3 5.85 µM, CSc1c(C#N)c(N)c(C#N)c2c1COC(C)(C)C2 18.5 µM, c1csc(-c2nn3c(C4COc5ccccc5O4)nnc3s2)c1 (configuration not stated) 16.5 µM, Cc1nc(NC(C)C)c2cnn(CCc3ccccc3)c2n1 14.7 µM, C=CCN1N=C(/C=C/c2ccc(C)cc2)CCC1=O 10.4 µM, COCCCNC(=S)N/N=C/c1ccc(N(C)C)cc1Cl 5.85 µM, COC(=O)c1ccc(COc2ccc(C)c(C)c2)o1 14.7 µM, CCOc1ncccc1C(=O)OCC(=O)c1cc(C)n(Cc2ccco2)c1C 2.07 µM, COc1n[nH]c(C(=O)Nc2nc3ccccc3s2)c1[N+](=O)[O-] 6.56 µM, N/C(Cc1ccc([N+](=O)[O-])cc1)=N\OC(=O)c1ccccc1F 16.5 µM, COc1ccc(O)c(/C=N/N2CCCCC2)c1 5.21 µM, CC(C)CN1CCc2nc(Nc3ccc(F)cc3F)ncc2C1 7.36 µM, Cc1ccc(NC(=O)/C=C2\NC(=O)CS2)cc1 16.5 µM, CC/C(=N/NC(=O)c1ccccc1)c1ccc(OCCN2CCOCC2)cc1 2.93 µM, COc1ccc(-c2cc(=NC(CC(C)C)C(=O)O)c3cc(C)ccc3o2)cc1 (configuration not stated) 0.369 µM, Cc1nn(Cc2ccccc2)c(Cl)c1C(=O)NCCc1ccccc1 2.33 µM, Nc1nnnn1/N=C/c1ccc(N2CCCCC2)c([N+](=O)[O-])c1 16.5 µM, COc1ccccc1-c1nn2c(-c3ccco3)nnc2s1 4.65 µM, CCc1c(C)sc(NC(=O)c2cccs2)c1C#N 5.21 µM, CCn1nc(C)c(/C=N/NC(=O)Cc2ccc(Cl)cc2)c1C 11.7 µM, O=C(Nc1ccc(F)cc1)c1nsc(Cl)c1Cl 1.65 µM, COc1ccc(C(=O)NC(=S)NC2CCCCC2)cc1 7.36 µM, S=C(Nc1ccccc1)c1nc2ccccc2s1 2.07 µM, O=C(Nc1ccc([N+](=O)[O-])cc1)c1ccccc1F 4.14 µM, O=C(N/N=C/c1ccc(Br)s1)c1ccco1 14.7 µM, Cc1cc(C(=O)COC(=O)c2ccco2)c(C)n1Cc1ccco1 4.65 µM, O=S(=O)(Nc1cccc(-c2ccc(N3CCCCCC3)nn2)c1)c1ccc(F)cc1 13.1 µM, Cn1c(C(=O)NCC2CCCO2)cc2oc3ccccc3c21 (configuration not stated) 2.07 µM, Cc1cc(N2CCN(C)CC2)nc2ccc(NC(=O)Nc3ccccc3)cc12 7.36 µM, Cc1ccc2nc(-c3ccc(NC(=S)NC(=O)C(C)C)cc3)sc2c1 0.927 µM, Cc1ccc(OCC(=O)Nc2cccc(C(=O)OCc3cc(=O)n4nc(C)sc4n3)c2)cc1 0.736 µM, COc1ccc(-c2nc(C#N)c(NCC3CCCO3)o2)cc1OC (configuration not stated) 14.7 µM, O=C1/C(=C/c2ccccc2)CCCc2ccccc21 7.36 µM, Cc1cc(=O)oc2cc(NC(=O)c3ccccc3Cl)ccc12 3.69 µM, CC(=O)c1sc(Nc2nc3cc4c(cc3s2)OCO4)nc1C 1.85 µM, COc1ccc(NC(=S)c2ccc(N(C)C)cc2)cc1 1.17 µM, CSc1nnc(-c2cc3c(s2)-c2ccccc2CC3)o1 1.17 µM, Cc1ccc(Nc2ncnc3sc(C)c(C)c23)cc1 14.7 µM, O=C(NC1CCCCCC1)c1cc2c(=O)n3ccccc3nc2s1 10.4 µM, C/C(=N\Nc1nncc2ccccc12)c1ccc(C(C)(C)C)cc1 7.36 µM, c1csc(-c2nc3ccccc3s2)c1 5.85 µM, COc1ccc(CNc2nc(-c3ccccc3)nn2C(=O)c2ccc([N+](=O)[O-])cc2)cc1 14.7 µM, Cc1nc2c(-c3ccccc3)cnn2c(N2CCOCC2)c1C 2.33 µM, COc1ccccc1C(=O)O/N=C(\N)c1ccccc1Cl 3.29 µM
